Source: PubChem BioAssay AID1851 (National Center for Advancing Translational Sciences (NCATS), 2009)
“And” between values parts separate entries of the source, which are not always exact repeats. Equal entries are not always repeated. About 5,800 (36%) of roughly 16,000 compounds were called active. Not shown: some 23% with an inconclusive outcome. Some of the results follow. A number with no mark means an inactive call. Calls follow the shape of the dose curve; as a rule, active = well fitted curve in the direction sought with a large enough effect; inconclusive = small, poorly fitted or top-dose-only effect, or effect the other way; inactive = no such curve, though single readings can be large or run the other way.

These compounds were tested against Cytochrome P450 2C19 (Homo sapiens) (UniProt P33261) (assay: Cytochrome panel assay with activity outcomes). Conditions: recombinant CYP, pro-luciferin dealkylation, luminescence, p450-cyp2c19; series mostly up to 57.1 µM.
Chain of Cytochrome P450 2C19 (Homo sapiens) (P33261 whole entry, looked up): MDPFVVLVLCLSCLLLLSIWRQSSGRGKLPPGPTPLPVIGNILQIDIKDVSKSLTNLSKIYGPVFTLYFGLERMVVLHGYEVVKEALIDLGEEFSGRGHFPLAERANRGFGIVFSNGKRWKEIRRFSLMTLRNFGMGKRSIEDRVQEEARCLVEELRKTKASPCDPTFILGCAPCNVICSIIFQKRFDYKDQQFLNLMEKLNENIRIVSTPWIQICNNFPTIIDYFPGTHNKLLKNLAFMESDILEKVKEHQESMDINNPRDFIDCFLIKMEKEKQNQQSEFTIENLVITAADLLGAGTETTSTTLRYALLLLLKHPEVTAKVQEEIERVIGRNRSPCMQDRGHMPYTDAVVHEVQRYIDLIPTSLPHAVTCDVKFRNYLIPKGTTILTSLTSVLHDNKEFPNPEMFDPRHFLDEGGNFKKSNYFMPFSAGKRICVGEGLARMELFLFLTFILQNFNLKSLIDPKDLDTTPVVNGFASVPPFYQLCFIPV
% is scaled to controls: 0 for no effect and ±100 for the full control effect.

Structure (SMILES) | AC50 | activity, negative = inhibition
C[N+]1(C)CCC(=C(c2ccccc2)c2ccccc2)CC1 | – | 3.56% [at 25.6 µM]
O=C(O)c1ccccc1-c1ccc(/C=c2\sc3nc4cc(Br)cnc4n3c2=O)o1 | 35.5 µM (active) | –
CCNc1ncc2nc(CCc3ccccc3)c(=O)n(C)c2n1 | 2.51 µM (active) | –
CO[C@@H](NC(N)=O)C(=O)O | – | 20.6% [at 11.4 µM]
CC(C)(N=NC(C)(C)C1=NCCN1)C1=NCCN1 | – | 30.5% [at 11.4 µM]
CC1(C)OC[C@@H]2O[C@H](n3cnc4c(N)nc(Cl)nc43)[C@@H](OS(C)(=O)=O)[C@@H]2O1 | – | 8% [at 11.4 µM]
C=CCSC1=Nc2sccc2C2=NC(=O)CN12 | 7.94 µM (active) | –
CN(C)CCO[C@](C)(c1ccccc1)c1ccccn1 | inactive | –
O=c1c(-c2ccccc2)nc2cnc(N3CCOCC3)nc2n1Cc1cccs1 | inactive | –
Fc1ccc(NC(=S)NCCc2ccccc2)c(F)c1F | 0.355 µM (active) | –
COc1ccc(Oc2ncc3nc(-c4cn(C)c5ccccc45)c(=O)n(C)c3n2)cc1 | inactive | –
O=C(O)C1=CCNCC1 | inactive | –
CSc1cc(C)nc(NC(C)=O)n1 | 7.94 µM (active) | –
CN(C)C(=O)c1ccc(-c2cncnc2NCCN2CCOCC2)cc1 | inactive | –
C[C@H](C(=O)c1ccncc1)c1ccccn1 | – | -37.2% [at 11.4 µM]
CCn1nc2cc(C(=O)NCC34CC5CC(CC(C5)C3)C4)ccc2c1OC | 22.4 µM (active) | –
OCCCNCc1ccccn1 | – | 31.9% [at 11.4 µM]
Clc1cccc(Oc2cnc3ccccc3n2)c1 | 3.55 µM (active) | –
COC(=O)c1c(-c2cc(OC)c(OC)c(OC)c2)c2ccnc(OCc3ncccn3)c2c(=O)n1Cc1ccnc(C)c1 | inactive | –
CN(C)Cc1ccccc1-c1nc(NCc2ccccc2)c2ccccc2n1 | inactive | –
Cc1cc(Cl)ccc1OCC(=O)N/N=C1\CCCc2ccccc21 | inactive | –
CC[C@H](CO)NCCN[C@@H](CC)CO | inactive | –
COc1ccc2[nH]cc(CCNc3ncncc3-c3ccccc3CN(C)C)c2c1 | 10 µM (active) | –
Cn1c(SCC(=O)Nc2ccccc2)nc(O)cc1=O | 22.4 µM (active) | –
Cc1cc(C)cc(C(=O)N(NC(=O)Nc2ccc(Cl)cc2)C(C)(C)C)c1 | 1.58 µM (active) | –

Structure (SMILES) | AC50 | activity, negative = inhibition
Cc1ccc(OC[C@H](O)[C@H](C)NC(C)C)c2c1CCC2 | inactive | –
O=C(C1CCN(S(=O)(=O)c2cccc3nsnc23)CC1)N1CCn2c1nc1ccccc12 | 10 µM (active) | –
COc1cccc(-c2cncnc2NCCc2c[nH]c3ccc(OC)cc23)c1 | 0.316 µM (active) | –
CC(C)N(C(=O)CSc1nc2ccccc2n1-c1ccccc1)C(C)C | 7.94 µM (active) | –
COc1ccc(Oc2ncc3nc(-c4cccs4)c(=O)n(C)c3n2)cc1 | inactive | –
CNC(=S)NNC(=O)COc1ccccc1C | inactive | –
CSc1nc(C)cc(SC(C(C)=O)C(=O)Nc2ccccc2)n1 (centres undefined) | inactive | –
O=c1c(-c2ccccc2)nc2cnc(N3CCOCC3)nc2n1CCc1ccccc1 | inactive | –
O=C(N/N=C/c1cccc([N+](=O)[O-])c1)c1cc2c(ccc3ccccc32)o1 | inactive | –
Cc1ccc(NC(=O)NNS(=O)(=O)c2ccc(Br)cc2)cc1 | inactive | –
CCOC(=O)c1ccc(N)cc1 | inactive | –
Cn1c(=S)c2[nH]c(SCCCc3ccccc3)nc2n(C)c1=O | – | -28.4% [at 11.4 µM]
Cc1cc(C)n(CCCNCC(O)c2ccccc2)n1 (centres undefined) | inactive | –
CS(=O)(=O)Nc1cccc(-c2nc(N3CCOCC3)c3ccccc3n2)c1 | inactive | –
COc1ccc([C@@H](Nc2ccccn2)c2cc(C(C)(C)C)cc(C(C)(C)C)c2O)cc1 | 2.51 µM (active) | –
CCN1CCCC1CNC(=O)C(=O)Nc1ccccc1OC (centres undefined) | inactive | –
Cc1noc(C)c1C(=O)N1CCC2(CCCN(Cc3ccccc3)C2)CC1 | inactive | –
O=C(c1ccncc1)N1CCC[C@@]2(CCN(c3ccccc3)C2)C1 | inactive | –
CSc1nnc(-c2sc(-c3ccccc3)nc2C)n1C | inactive | –
N#Cc1c(Cl)cccc1-n1ccnc1 | 8.91 µM (active) | –
CCCCC(=O)NC(=S)Nc1cccc(NC(=O)CC)c1 | 10 µM (active) | –
CN1CCc2c(cc(O)c(O)c2Cl)[C@H](c2cccc(Cl)c2)C1 | inactive | –
COC(=O)c1cc(OC)c(OC)cc1NC(=O)CSc1ccc(C)cc1 | 1.78 µM (active) | –
CCN(CC)CCOC(=O)[C@@H](Cc1cccc2ccccc12)C[C@@H]1CCCO1 | inactive | –
CC[N+](CC)(CC)CCOc1ccc(/C=C\c2ccccc2)cc1 | inactive | –

Structure (SMILES) | AC50 | activity, negative = inhibition
C=CCn1c(SCC(=O)N2CC(=O)Nc3ccccc32)nc2scc(-c3ccccc3)c2c1=O | 7.94 µM (active) | –
COc1cccc(Cn2c(=O)c(-c3cccc(C#N)c3)nc3cnc(Nc4ccccc4)nc32)c1 | inactive | –
CCCNC1CCS(=O)(=O)C1 (centres undefined) | inactive | –
COc1ccc(C(C(=O)NC2CCCC2)N(C(=O)c2snc(-c3ccc(F)cc3)c2N)c2ccccc2)cc1 (centres undefined) | inactive | –
Cc1c(N2CCCC2)cc2c(c1NC(=O)c1ccccc1Cl)C(C)(C)CC2(C)C | 0.794 µM (active) | –
COc1ccc(C(=O)NC(CO)c2nnc(SCc3ccc(Cl)c(Cl)c3)n2C)cc1 (centres undefined) | 15.8 µM (active) | –
CC(=O)N1CCC2(CC1)CN(c1ccccn1)C2 | inactive | –
CCCN(C/C=C\I)[C@@H]1CCc2cccc(O)c2C1 | inactive | –
COc1ccc(C2=NOC(C(=O)N3CCCc4ccccc43)C2)cc1 (centres undefined) | 15.8 µM (active) | –
CCOC(=O)C1=C(C)N=C2c3ccccc3C(=O)C2C1c1ccc(Cl)cc1 (centres undefined) | 0.631 µM (active) | –
c1cc(CNCCCN2CCOCC2)ccn1 | 7.94 µM (active) | –
CC(C)(C)N(NC(=O)Nc1ccc(Cl)c(Cl)c1)C(=O)c1ccccc1 | 1.26 µM (active) | –
Cc1ccc(N=Nc2c(N)[nH]n3c(=O)c4c(nc23)CCCC4)cc1 | 25.1 µM (active) | –
C[N+](C)(C)CCCCCCCCCC[N+](C)(C)C | inactive | –
COc1ccc(CNc2nc(-c3c(C)noc3C)nc3ccccc23)c(OC)c1 | 3.16 µM (active) | –
Cc1cccc[n+]1CC(=O)Nc1ccc([N+](=O)[O-])cc1Cl | 3.16 µM (active) | –
CCN1C(=O)[C@H]2[C@H]3[C@H](O)[C@H](O)C/C(=N/OC[C@@H](O)COCc4ccco4)[C@@H]3CC[C@@H]2C1=O | – | 29.6% [at 11.4 µM] and 41.4% [at 11.4 µM]
COc1ccc(-c2csc(-n3ncc(-c4cccs4)c3N)n2)cc1 | inactive | –
CCOC(=O)c1cnn(-c2ccccc2)c1-n1cccc1C(=O)C(=O)Nc1ccccc1C(F)(F)F | 7.94 µM (active) | –
COC(=O)N1CCC2(CC1)CN(c1ccccn1)C2 | inactive | –
O=C(CSc1nc2ccccc2[nH]1)Nc1c(F)cccc1F | 8.91 µM (active) | –
CSc1n[nH]c(-c2sccc2OCc2ccc(C)cc2)n1 | 1.12 µM (active) | –
O=C(Cc1ccccc1)N/N=C/c1cc(Br)c(Br)o1 | 8.91 µM (active) | –
CN(C)CC(O)COc1ccc(C(C)(C)c2ccc(OCC(O)CN(C)C)cc2)cc1 (centres undefined) | inactive | –
CSC1=C(C#N)C(c2ccccc2Cl)C2=C(N1)c1ccccc1C2=O (centres undefined) | 0.355 µM (active) | –

Structure (SMILES) | AC50 | activity, negative = inhibition
O=C(Nc1ccc2c(c1)OCCO2)c1cc2sccc2n1Cc1ccc(F)cc1 | 1 µM (active) | –
CCCCCCCOC1(c2ccccc2)OC(=O)c2ccccc21 (centres undefined) | 3.55 µM (active) | –
COC(=O)CSc1cc(C(F)(F)F)nc(-c2ccccn2)n1 | inactive | –
O=C(O)[C@@H]1CCCN1Cc1cc2ccccc2c2ccccc12 | – | 31.6% [at 11.4 µM]
CCCC(=O)NC(Nc1ccccc1F)C(Cl)(Cl)Cl (centres undefined) | 2.82 µM (active) | –
Cn1cc(-c2nc3cncnc3n(Cc3ccccc3Cl)c2=O)c2ccccc21 | inactive | –
COc1ccc2c(c1)N(CC[C@H]1CCCCN1C)c1ccccc1S2 | – | -12% [at 11.4 µM]
CCOC(=O)C1=C(C)N=C2c3ccccc3C(=O)C2C1c1ccc(C)cc1 (centres undefined) | 1 µM (active) | –
O=C(CCNC(=O)Cn1cnc2ccccc2c1=O)NCC1COc2ccccc2O1 (centres undefined) | 28.2 µM (active) | –
CCCNC(=O)CSc1nc(-c2cccs2)cc(C(F)(F)F)n1 | 0.562 µM (active) | –
Cc1ccc(/C=C2\SC(=S)N(CCCC(=O)Nc3ccccn3)C2=O)cc1 | 10 µM (active) | –
Cc1nnsc1SCC(=O)O | inactive | –
Cc1nc(SCC(=O)c2cc3ccccc3oc2=O)c(C#N)c(C)c1C(=O)Nc1ccccc1 | inactive | –
Cc1c(C(=O)NN2CCN(C)CC2)cccc1[N+](=O)[O-] | inactive | –
CNC(=O)[C@H]1O[C@H](n2cnc3c(NCc4cccc(I)c4)ncnc32)[C@@H](O)[C@@H]1O | inactive | –
O=[N+]([O-])c1ccc(N2CCN(CCOc3nonc3-c3ccccc3)CC2)c(Cl)c1 | 4.47 µM (active) | –
c1nc(NC2CCNCC2)c2cc(-c3ccoc3)ccc2n1 | inactive | –
COc1ccccc1NC(=O)Nc1nc(-c2cccnc2)nc2ccccc12 | inactive | –
O=C(O)c1cc(C(=O)C(=O)c2cc(C(=O)O)c(O)c3ccccc23)c2ccccc2c1O | – | -29.3% [at 11.4 µM]
Cc1noc(NS(=O)(=O)c2cccc3c(N(C)C)cccc23)c1C | inactive | –
Clc1cccc(Nc2ncnc3ccc(Br)cc23)c1 | 5.01 µM (active) | –
COc1ccc(C(=O)N/N=C/c2cccc3cccnc23)cc1 | 28.2 µM (active) | –
O=C(COc1ccccc1Cl)NC(=S)Nc1cccc(NC(=O)c2ccccc2Cl)c1 | 0.631 µM (active) | –
COC(=O)N1CCC2(CCN(C(=O)NC(C)C)CC2)CC1 | inactive | –
